MBD2 inh: inhibitors of human MBD2 binding to methylated oligonucleotide | TR-FRET | inhibition, % at 4.4 µM | hit rate 0.31% among 370,000 | AID 686964; in the data active = inhibition above about 13%
Target sequence (Q9UBB5 whole entry, looked up): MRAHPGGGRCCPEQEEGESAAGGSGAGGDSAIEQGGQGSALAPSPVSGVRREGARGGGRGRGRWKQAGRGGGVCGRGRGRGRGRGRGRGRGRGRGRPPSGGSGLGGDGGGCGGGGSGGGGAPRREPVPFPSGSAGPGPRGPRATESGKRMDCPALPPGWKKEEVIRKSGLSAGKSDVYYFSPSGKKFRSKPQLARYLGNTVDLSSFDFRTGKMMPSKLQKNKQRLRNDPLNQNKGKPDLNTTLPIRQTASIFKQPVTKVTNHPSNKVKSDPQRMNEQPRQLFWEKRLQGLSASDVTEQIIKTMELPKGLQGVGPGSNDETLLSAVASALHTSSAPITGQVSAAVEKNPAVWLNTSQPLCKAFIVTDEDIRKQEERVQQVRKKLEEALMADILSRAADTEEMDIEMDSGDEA
rCAG RNA binder: molecules binding r(CAG) RNA repeats. inhibition, % at 3 µM. r(CAG) RNA repeat, TO-PRO-1 dye displacement fluorescence. hit rate 1.3% among 370,000. AID 651821;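 active = inhibition above the plate cutoff, the mean of all test compounds on that plate plus 3 SD, cut at about 35% in these data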;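 also: higher means more dye released from RNA so lower well fluorescence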
UHRF1 MBD2 ctr: blocks human UHRF1 binding to methylated DNA. UHRF1 binding to methylated oligo, TR-FRET. inhibition, % at 4.4 µM. hit rate 0.75% among 370,000; in the data active = inhibition above about 21%;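 also: UHRF1 SRA domain binding a hemimethylated CpG hairpin DNA probe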
DNMT1 inh: blocks human DNA methyltransferase DNMT1. P26358. DNMT1 molecular beacon, Hinp1I cleavage, fluorescence. inhibition (reported as % activation of signal), % at 10 µM. hit rate 0.83% among 360,000; in the data active = inhibition above about 50%
PG9 binder: PG9 antibody binding by small molecule; hit rate 0.43% among 360,000; inhibition, % at 6.7 µM; TR-FRET gp120-PG9 antibody binding; in the data active = inhibition above about 8.5%
LEDGF integ inh: blocks HIV-1 LEDGF/p75-dependent DNA integration. hit rate 0.64% among 370,000. inhibition, % at 3.7 µM. TR-FRET IN-LEDGF/p75 DNA integration, Eu/Cy5;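 active = inhibition above the screen-wide mean plus 3 SD, cut at about 13% in these data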;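 also: signal is the Cy5 over europium emission ratio at 671 and 618 nm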
rCAG binder conf: r(CAG) RNA repeat binding, confirmation; hit rate 70% among 4,300; TO-PRO-1 dye displacement fluorescence; inhibition, % at 3 µM; shares compounds with rCAG RNA binder;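 active = inhibition above a per-plate cutoff, the mean inhibition of sample wells plus 3 SD, cut at about 35% in these data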;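 also: loss of TO-PRO-1 fluorescence as compound displaces dye from 1x1 AA loop RNA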
dCAG dye counter: disrupts DNA CAG TO-PRO-1 complex, flagging rCAG hits. inhibition, % at 3 µM. d(CAG) DNA oligo TO-PRO-1 dye displacement, fluorescence. AID 652068. shares compounds with rCAG RNA binder. hit rate 94% among 4,300;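 active = inhibition above its plate's cutoff, the mean test-well inhibition plus 3 SD, cut at about 4.8% in these data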;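 also: hits displace the dye from DNA and so lower well fluorescence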
dCAG dye DR: DNA CAG dye complex inhibition, dose response counter-screen. hit rate 20% among 250. DNA CAG/GTC duplex TO-PRO-1 dye displacement fluorescence. shares compounds with rCAG RNA binder. IC50, µM. AID 686960; in the data active = IC50 below about 10 µM
Hits are given with their value; - = inactive; . = not tested or not shown. An excerpt weighted towards active compounds, which were near 3.5% of everything screened.

SMILES | MBD2 inh | rCAG RNA binder | UHRF1 MBD2 ctr | DNMT1 inh | PG9 binder | LEDGF integ inh | rCAG binder conf | dCAG dye counter | others
CC1CC(C)CN(CCCNC(=O)Cn2cccc2C(=O)c2ccccc2)C1 (stereo unspecified) | - | - | - | - | - | - | . | .
O=c1[nH][nH]c2cc(=O)n(-c3cccc(C(F)(F)F)c3)nc12 | - | 58.8 | - | - | - | - | 48.3 | 16.6
O=C(CCS(=O)(=O)c1ccc(F)cc1)Nc1nc(-c2ccncc2)cs1 | - | - | - | - | - | - | . | .
Cc1ccc(S(=O)(=O)Nc2nc(C)c(C(=O)NNS(=O)(=O)c3cc(C)ccc3C)s2)cc1 | - | 54 | - | - | - | - | 59 | 22
CCc1nc2c(OCc3cc(Cl)cc(Cl)c3)cccn2c1N(C)C(=O)c1ccccc1F | - | - | - | - | - | - | . | .
CC1=C(C(=O)Nc2ccccc2)C(c2ccc(Cl)cc2)n2c(s/c(=C/c3cccc(OCC(=O)O)c3)c2=O)=N1 (stereo unspecified) | - | 67 | - | - | - | - | 87 | 63
O=C(OCC(=O)N(Cc1ccccc1)Cc1ccccc1)c1ccccc1NCCO | - | - | - | - | - | - | . | .
O=C(CS(=O)(=O)c1ccccc1)CS(=O)(=O)c1ccccc1 | - | 53.2 | - | . | - | - | - | -
Cc1ccc(NC(=O)Cn2cc(C=O)c3ccccc32)cc1 | - | - | - | - | - | - | . | .
Cc1ccc(S(=O)(=O)N2[C@@H](c3ccc(Br)cc3)C(C(=O)O)=CC[C@H]2c2ccc(Cl)c(Cl)c2)cc1 | - | 87 | - | - | - | - | 82 | 52
O=C(NC(=S)Nc1cc(S(=O)(=O)N2CCOCC2)ccc1O)c1ccco1 | - | - | - | - | - | - | . | .
Cc1ccc(C(=O)O)cc1NC(=S)NC(=O)c1ccc(-c2ccccc2)cc1 | - | 55 | - | - | - | - | 67 | 20
COC(=O)[C@]12C[C@H](CC(=O)NCCCCc3ccccc3)C(=O)N(CCc3ccc(OC)c(OC)c3)C1=C[C@H](COCc1ccccc1)O[C@@H]2C | - | - | - | . | . | - | . | .
COc1cc(NS(=O)(=O)c2ccc(NC(=O)COc3ccccc3Cl)cc2)nc(OC)n1 | - | 64.5 | - | . | - | - | 38.4 | 12.2
Cc1cc(-c2csc(NC(=O)c3cc4ccccc4o3)n2)c(C)n1C | - | 44.2 | - | - | - | 14.4 | 52.2 | 25.4
COc1ccc2nc(-n3c(O)c(C4=c5ccccc5=NC4=O)[nH]c3=S)sc2c1 | - | 49 | - | - | - | - | 94 | 78
Cc1ccc(O)c(Cc2cc(C)cc(Cc3cc(C)ccc3O)c2O)c1 | - | 40 | - | - | - | - | 39 | 11
COC(=O)c1ccc(OCC(O)CNCC(c2ccc(OC)cc2)N(C)C)c(OC)c1 (stereo unspecified) | - | - | - | - | - | - | . | .
CCCOc1ccc(N2C(=O)CC(S/C(N)=N/N=C(\C)c3cccs3)C2=O)cc1 (stereo unspecified) | - | 66 | - | - | - | - | 70 | 26 | dCAG dye DR=-
Nc1nc(SCC(=O)N2CCN(c3ccccc3)CC2)n[nH]1 | - | - | - | - | - | - | . | .
O=C(Cc1ccccc1)NCCN1CCCC1 | - | - | - | - | - | - | . | .
O=C(NCCc1ccc(O)cc1)c1[nH]c(C(F)(F)F)nc1-c1ccccc1 | - | - | - | - | - | - | . | .
O=C(N/N=C/c1c(O)n(Cc2ccccc2)c(=O)c2ccccc12)c1cccnc1 | - | 69 | - | - | - | - | 64 | 25
N#Cc1c(-c2ccccc2)nc(SCc2ccc(Cl)cc2)[nH]c1=O | - | 83 | - | - | - | - | 76 | 39
Cc1ccc(S(=O)(=O)N2[C@@H](c3ccc(C(C)(C)C)cc3)C(C(=O)O)=CC[C@H]2c2ccc(Cl)c(Cl)c2)cc1 | - | 68 | - | - | - | - | 49 | 24
SMILES | MBD2 inh | rCAG RNA binder | UHRF1 MBD2 ctr | DNMT1 inh | PG9 binder | LEDGF integ inh | rCAG binder conf | dCAG dye counter | others
O=C(N/N=C/c1c(O)n(-c2ccccc2Cl)c(=O)c2ccccc12)c1cccnc1 | - | 47 | - | - | - | - | - | 8.0
CCCCNS(=O)(=O)/C=C/c1ccc(F)cc1CNC(=O)OC(C)(C)C | - | - | - | . | . | - | . | .
O=C(O)c1cccc(N2C(=O)c3ccc4c5c(ccc(c35)C2=O)C(=O)N(c2cccc(C(=O)O)c2)C4=O)c1 | - | - | - | - | - | - | . | .
O=C(Nc1ccc(Cl)c(Cl)c1)Nc1nccs1 | - | 62.0 | - | - | - | - | - | 21.8
COC(=O)C[C@@H]1CC[C@@H]2[C@H](COc3ccc(NC(=O)c4ccc(F)c(F)c4)cc3C(=O)N2C)O1 | - | - | - | . | . | - | . | .
C/C(=N\NC(=O)c1ccccc1O)c1cccc(NC(=O)c2ccccc2)c1 | - | - | - | - | - | - | . | .
CCN1CCN(c2ccc(NC(=O)c3ccc(Br)o3)cc2)CC1 | - | - | - | - | - | - | . | .
COc1ccc(C(C)(NC(C)=O)c2nc(-c3cccc(NC(C)=O)c3)cs2)cc1 (stereo unspecified) | - | - | - | - | - | - | . | .
Cc1noc(C)c1NC(=O)N(C)C[C@H]1Oc2ccc(NC(=O)Nc3ccc4c(c3)OCO4)cc2C(=O)N([C@H](C)CO)C[C@@H]1C | - | - | - | - | - | - | . | .
CCNC(=O)c1ccc(NC(=O)CC2SC(N3CCCC3)=NC2=O)cc1 (stereo unspecified) | - | - | - | - | - | - | . | .
Cc1ccc(C(=O)O)cc1-c1ccc(/C=C2\SC(=O)N(CC(=O)Nc3ccccc3)C2=O)o1 | - | 42 | 22 | 67 | - | - | 89 | 66
O=C(CSc1nc2ccccc2c(=O)n1-c1ccc(Cl)cc1)NNC(=S)Nc1ccccc1 | - | 48.9 | - | . | . | - | 38.4 | 16.7
Cc1ccc([C@H]2C(C(=O)O)=CC[C@@H](c3ccc(Cl)cc3)N2S(=O)(=O)c2ccc(C)cc2)cc1 | - | 80 | - | - | - | - | 80 | 47
COc1ccc(S(=O)(=O)Nc2ccc(S(=O)(=O)N(C)C)cc2)cc1[N+](=O)[O-] | - | - | - | - | - | - | . | .
CN1CCN(c2ncnc3c2ncn3[C@H]2CN(Cc3ccc(C(=O)O)cc3)C[C@@H](CO)O2)CC1 | - | - | - | - | - | - | . | .
CCCCN(C(=O)C1CC(=O)N(c2ccc(OC)cc2OC)C1)c1c(N)n(CC(C)C)c(=O)[nH]c1=O (stereo unspecified) | - | - | - | - | - | - | . | .
CC1(C(=O)NS(=O)(=O)c2ccc(Cl)s2)CCN1C(=O)c1ccc(C2CCCCC2)cc1 (stereo unspecified) | - | 65.8 | - | - | - | - | 74.2 | 36.5
CCCc1nc2nc(C)c(NS(=O)(=O)c3ccc(C4CCCCC4)cc3)c(=O)n2[nH]1 | - | 59 | - | - | - | - | 62 | 16

Screens deposited in PubChem by several laboratories.
